HT1080 IDH1KD tx: toxicity to HT-1080 IDH1 knockdown cells (counter line); 360,000 tested, 2% active; HT-1080 IDH1 knockdown viability, ATP luminescence, 48 h; AID 686971; Potency, µM (series often up to 46.1 µM), inactives show at the highest dose activity, negative = toxicity, hits mostly cytotoxic;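 note: 0% = DMSO wells and -100% = cell-free medium wells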
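Luminescent ATP read-out (CellTiter-Glo, 10 min at room temperature) after 48 h compound exposure at 37 °C gave viability of IDH1-knockdown HT-1080 cells. Activity was normalised to DMSO and cell-free wells, then fitted as concentration-response curves.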
SW480 rerep: DNA re-replication induction in SW480 cells; SW480 DNA re-replication, Hoechst DNA content imaging, 48 h; Potency, µM (top dose mostly 46.1 µM), without a hit: at the highest dose re-replication activation, actives largely listed as activators; 340,000 tested, 1.8% active; note: % of control where 0% means no effect; nearly all actives have a fitted effect of over 55% in size
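Quantitative HTS format with DMSO vehicle controls; 48 hr drug incubation at 37 C, then 40 min Hoechst staining and scanning imager measurement at 405 nm excitation.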
KB-V1 MDR tox: KB-V1 MDR subline cytotoxicity; KB-V1 MDR cells viability, CellTiter-Glo, 72 h; Potency, µM (titrated, usually from 46.1 µM), actives largely listed as cytotoxic; 400,000 tested, 3.4% active; note: % is set by controls: 0 for no effect and ±100 for the full control effect; nearly all actives have a fitted effect of over 60% in size
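Following 72 h at 37 degrees C with compound, KB-V1 cell viability was read by CellTiter-Glo luminescence, medium being phenol-red-free DMEM plus 10% FBS; concentration-response parameters came from normalized, curve-fitted qHTS data.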
HT1080NT lethal: kills 2HG-producing HT-1080-NT fibrosarcoma cells; HT-1080-NT fibrosarcoma viability, CellTiter-Glo ATP luminescence, 48 h; AID 686970; 360,000 tested, 1.6% active; Potency, µM (titrated, usually from 46.1 µM), for the others: top-dose activity, negative = less viability, actives largely listed as cytotoxic;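 note: NT is the 2HG producing partner of a matched IDH1 knockdown line; 0% = DMSO-treated cells and -100% = media-only wells without cells; nearly all actives have a fitted effect of over 55% in size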
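Compounds were tested in concentration-response format on HT-1080-NT cells for 48 hours at 37 degrees C. Cell viability came from CellTiter-Glo luminescence; curves were classified by r2, response magnitude and activity.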
KB-3-1 tox: KB-3-1 parental cell cytotoxicity; KB-3-1 viability, CellTiter-Glo ATP luminescence, 72 h; Potency, µM (doses to about 46.1 µM), hits mostly cytotoxic; 400,000 tested, 1.4% active; AID 1347075; note: % is set by controls: 0 for no effect and ±100 for the full control effect; nearly all actives have a fitted effect of over 60% in size
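Viability of parental KB-3-1 cells, measured by CellTiter-Glo luminescence, followed a 72 h incubation at 37 °C with pinned compounds in phenol-red-free DMEM containing 10% FBS.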
MCF10A rereplic: induces DNA re-replication in MCF 10a normal breast cells; MCF 10A DNA re-replication, Hoechst nuclear intensity, 48 h; Potency, µM (series often up to 46.1 µM), without a hit: at the highest dose activity, positive = re-replication, actives largely listed as activators; 350,000 tested, 2.9% active; note: % of control where 0% means no effect; nearly all actives have a fitted effect of over 50% in size
Numbers without * were called inactive; i = inactive; ? = inconclusive; nt = no result shown; [ ] = another dose, or the depositor's remark. Hits are enriched below; roughly 8% of the tested compounds scored in any of these assays. Calls come from the whole dose curve; as a rule, active = well fitted curve in the direction sought with a large enough effect; inconclusive = small, poorly fitted or top-dose-only effect, or another doubt; inactive = no such curve, though single readings can be large; an effect the other way counts as inactive or inconclusive. Potency is the fitted concentration of half-maximal effect.

SMILES	HT1080 IDH1KD tx	SW480 rerep	KB-V1 MDR tox	HT1080NT lethal	KB-3-1 tox	MCF10A rereplic
O=C(CNC(=O)OCc1ccccc1)Nc1ccc(Br)cc1C(=O)c1ccccc1	?	5%	10µM*	?	?	?
COC(=O)[C@@H]1N=C(c2ccc(OC)cc2)O[C@]12C(=O)N(Cc1ccc(OC)cc1)c1ccccc12	?	nt	23µM*	-28%	?	nt
COCCCn1c(N)c(C(=O)NCCC(C)C)c2nc3ccccc3nc21	?	?	23µM*	-22%	?	?
Cc1ccc(CN2CCCC(C(=O)c3cccc(C(F)(F)F)c3)C2)o1 (configuration not stated)	-12%	-4%	?	-16%	i	5%
C=C(C)COc1ccc(-c2n[nH]c(C)c2-c2ccc(Br)cc2)c(O)c1	10µM*	-4%	?	10µM*	?	0%
CCCCCn1c(=O)c(C(=O)Nc2nc3ccccc3[nH]2)c(O)c2ccccc21	-7%	-5%	?	-3%	?	?
CCN1c2nc3ccccn3c(=O)c2CC2(C(=O)N(C)C(=O)N(C)C2=O)C1C (configuration not stated)	4%	-5%	16µM*	8%	i	-3%
CN(C(=O)CSc1nnc(COc2ccccc2F)n1N)C1CCCCC1	1%	-31%	i	-1%	i	-25%
CN(C)C1(CNC(=O)c2ccc(NS(=O)(=O)c3ccc(Cl)c(Cl)c3)cc2)CCCCC1	-15%	-10%	i	-11%	i	?
C=C1C(=O)O[C@@H]2C[C@@H](C)[C@@H]3C=CC(=O)[C@@]3(C)[C@@H](OC(C)=O)[C@H]12	4.6µM*	?	15µM*	6.5µM*	?	1.2µM*
CCC(=NCCN1CCCCC1)c1c(O)n(C)c(=O)n(C)c1=O	3%	-7%	i	7%	i	-7%
CCCCn1c(O)c(/C=C2/C=CC=N2)c(=O)[nH]c1=O	?	?	i	15µM*	i	?
CCCCCCCC(=O)OCC(COC(=O)CCCCCCC)OC(=O)CCCCCCC	10%	-120%	i	-1%	i	?
CC(=O)c1cn(CC(=O)NCCc2c[nH]c3ccccc23)c2ccccc12	-12%	15%	15µM*	-5%	?	?
Cc1ccc(N/N=C/c2c(O)n(-c3ccccc3)c(=O)[nH]c2=O)cc1	2.9µM*	-5%	i	?	i	0%
CCS(=O)(=O)N1Cc2cc(C(=O)N(C)C)nc(-c3cccc(-c4ccc(F)cc4)c3)c2[C@H]1CCO	23µM*	nt	i	-2%	i	nt
O=C(OCCN1CCCCC1)C(O)(c1ccccc1)c1ccccc1	nt	-6%	nt	nt	nt	1%
CCOc1ccc(/C=C/C(=O)C(C(N)=O)=C2SCCS2)cc1	-1%	13%	?	-5%	?	?
CNC(C)C(O)c1ccc(O)cc1 (configuration not stated)	nt	0%	nt	nt	nt	7%
CCOC(=O)C(O)(c1ccc(NC(=S)NC(=O)c2ccc(Cl)cc2Cl)c(C)c1)C(F)(F)F (configuration not stated)	23µM*	22%	?	16µM*	?	?
Cc1ccc2c(c1)C(c1ccccc1)=NCC(=O)N2	-3%	7%	i	5%	i	-14%
COP(=S)(OC)Oc1ccc(S(=O)(=O)N(C)C)cc1	nt	-11%	nt	nt	nt	1%
O=C1CN=C(c2ccccc2Cl)c2cc(Cl)ccc2N1Cc1cccc(Cl)c1	nt	nt	15µM*	nt	?	nt
C[C@@H]1O[C@@H](O[C@@H]2C=C3CCC4C(CC[C@]5(C)[C@@H](c6ccc(=O)oc6)CC[C@]45O)[C@@]3(C)CC2)[C@H](O)[C@H](O)[C@H]1O (some centres not stated)	0.0092µM*	?	?	0.0073µM*	0.01µM*	?
Cc1ccccc1CN1Cc2cnnn2-c2ccccc2C1C#N (configuration not stated)	6.5µM*	?	?	8.2µM*	?	6.5µM*
SMILES	HT1080 IDH1KD tx	SW480 rerep	KB-V1 MDR tox	HT1080NT lethal	KB-3-1 tox	MCF10A rereplic
C=CC[C@@H](CC(=O)N(CCO)Cc1ccccc1)C(=O)NC[C@@H](OC(=O)[C@@H](CC=C)CC(=O)OC(C)(C)C)c1ccccc1	-8%	4%	i	-20%	i	0%
C[C@@H]1O[C@@H](O[C@@H]2C=C3CC[C@@H]4C(CC[C@]5(C)[C@@H](c6ccc(=O)oc6)CC[C@]45O)[C@@]3(C)CC2)[C@H](O)[C@H](O)[C@H]1O (some centres not stated)	0.0046µM*	-4%	0.026µM*	0.018µM*	?	0%
N/C(=N\[N+](=O)[O-])N/N=C/c1ccc(O)cc1	0%	-1%	?	-1%	i	0%
CCN(CC)C(=O)/C(Cl)=C(\C)OP(=O)(OC)OC	nt	1%	nt	nt	nt	6%
CC(=O)Oc1ccc2c3c1OC1[C@@H](OC(C)=O)C=C[C@H]4[C@H](C2)N(C)CC[C@]314 (some centres not stated)	nt	-2%	nt	nt	nt	3%
Cc1[nH]nc2ccc(-c3cncc(OC[C@@H](N)Cc4c[nH]c5ccccc45)c3)cc12	10µM*	?	26µM*	18µM*	?	2.3µM*
CCCCCCC(=O)O[C@H]1CC[C@H]2[C@@H]3CCC4CC(=O)C=C(C)[C@]4(C)[C@H]3CC[C@]12C (some centres not stated)	nt	?	nt	nt	nt	14%
C[N+](C)(C)CC1CCCC(C[N+](C)(C)C)C1=O (configuration not stated)	3.7µM*	?	?	?	?	?
CCN(CC)c1ccc(/C=C/[N+](=O)[O-])cc1	16µM*	?	?	?	?	?
O=C(c1ccc(C(F)(F)F)cc1)C1CCCN(Cc2ccncc2)C1 (configuration not stated)	-25%	6%	7.3µM*	-25%	?	?
COc1ccccc1N1CCN(Cc2ccccc2F)CC1	7%	-3%	i	5%	i	9%
